From ChEMBL document CHEMBL2218924, “A broad activity screen in support of a chemogenomic map for kinase signalling research and drug discovery” (Biochem J, 2013) come the findings set out here.

Assay [1] has as its target Tyrosine-protein kinase SYK (Homo sapiens) (UniProt P43405). Conditions: at 10 µM.
In assay [2] the target is T1, Mitogen-activated protein kinase kinase kinase 7 (Homo sapiens) (UniProt O43318).
T1 sequence (whole entry): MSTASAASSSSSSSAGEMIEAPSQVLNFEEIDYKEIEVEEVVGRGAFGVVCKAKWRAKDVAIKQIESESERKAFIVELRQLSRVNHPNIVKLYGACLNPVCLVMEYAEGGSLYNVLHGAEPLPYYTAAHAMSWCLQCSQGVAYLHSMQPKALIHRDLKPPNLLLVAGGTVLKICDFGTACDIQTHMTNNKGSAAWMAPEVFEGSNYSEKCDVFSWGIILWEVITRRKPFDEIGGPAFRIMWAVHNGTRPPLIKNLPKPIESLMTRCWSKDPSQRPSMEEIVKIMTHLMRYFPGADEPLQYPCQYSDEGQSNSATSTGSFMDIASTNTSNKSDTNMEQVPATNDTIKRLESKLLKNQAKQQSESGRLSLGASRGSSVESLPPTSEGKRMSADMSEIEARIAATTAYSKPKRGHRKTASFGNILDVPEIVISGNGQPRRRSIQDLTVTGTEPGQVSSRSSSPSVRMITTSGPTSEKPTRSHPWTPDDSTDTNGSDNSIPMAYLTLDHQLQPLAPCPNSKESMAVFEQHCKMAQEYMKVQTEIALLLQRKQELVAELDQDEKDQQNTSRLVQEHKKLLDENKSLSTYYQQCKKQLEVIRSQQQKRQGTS
Conditions: at 1 µM.

For assay [3], the target named is T1, Mitogen-activated protein kinase kinase kinase 7 (Homo sapiens). Conditions: at 10 µM.
The target in assay [4] is T2, Serine/threonine-protein kinase TAO1 (Homo sapiens) (UniProt Q7L7X3).
T2 sequence (whole entry): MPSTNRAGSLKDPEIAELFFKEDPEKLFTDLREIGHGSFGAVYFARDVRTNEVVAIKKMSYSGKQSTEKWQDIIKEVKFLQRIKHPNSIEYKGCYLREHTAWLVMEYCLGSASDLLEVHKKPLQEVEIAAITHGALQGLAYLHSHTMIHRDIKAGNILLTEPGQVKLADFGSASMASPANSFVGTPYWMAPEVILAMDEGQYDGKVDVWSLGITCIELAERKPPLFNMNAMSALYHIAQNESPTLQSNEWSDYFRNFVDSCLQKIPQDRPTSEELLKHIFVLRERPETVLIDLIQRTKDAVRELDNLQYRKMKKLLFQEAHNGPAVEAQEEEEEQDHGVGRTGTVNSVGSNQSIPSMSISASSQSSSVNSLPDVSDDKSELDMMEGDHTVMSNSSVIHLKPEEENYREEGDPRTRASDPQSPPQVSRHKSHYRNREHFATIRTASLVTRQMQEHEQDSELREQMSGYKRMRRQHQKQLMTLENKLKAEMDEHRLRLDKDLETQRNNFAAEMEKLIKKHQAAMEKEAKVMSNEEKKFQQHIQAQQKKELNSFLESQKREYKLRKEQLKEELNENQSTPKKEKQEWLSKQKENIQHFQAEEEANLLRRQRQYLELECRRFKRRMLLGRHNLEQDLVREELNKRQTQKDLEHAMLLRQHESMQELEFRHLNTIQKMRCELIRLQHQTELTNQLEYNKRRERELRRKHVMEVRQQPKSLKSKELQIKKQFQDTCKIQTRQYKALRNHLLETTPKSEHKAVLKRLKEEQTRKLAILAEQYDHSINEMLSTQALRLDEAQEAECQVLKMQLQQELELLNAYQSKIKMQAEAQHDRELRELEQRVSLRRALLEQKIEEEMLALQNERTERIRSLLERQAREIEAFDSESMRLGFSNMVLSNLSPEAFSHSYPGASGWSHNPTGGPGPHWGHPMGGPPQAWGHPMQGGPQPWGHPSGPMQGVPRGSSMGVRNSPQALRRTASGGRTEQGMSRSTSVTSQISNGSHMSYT
Conditions: at 1 µM.

For assay [5], the target named is T2, Serine/threonine-protein kinase TAO1 (Homo sapiens). Conditions: at 10 µM.
In assay [6] the target is T3, Serine/threonine-protein kinase TAO2 (Homo sapiens) (UniProt Q9UL54).
T3 sequence (whole entry): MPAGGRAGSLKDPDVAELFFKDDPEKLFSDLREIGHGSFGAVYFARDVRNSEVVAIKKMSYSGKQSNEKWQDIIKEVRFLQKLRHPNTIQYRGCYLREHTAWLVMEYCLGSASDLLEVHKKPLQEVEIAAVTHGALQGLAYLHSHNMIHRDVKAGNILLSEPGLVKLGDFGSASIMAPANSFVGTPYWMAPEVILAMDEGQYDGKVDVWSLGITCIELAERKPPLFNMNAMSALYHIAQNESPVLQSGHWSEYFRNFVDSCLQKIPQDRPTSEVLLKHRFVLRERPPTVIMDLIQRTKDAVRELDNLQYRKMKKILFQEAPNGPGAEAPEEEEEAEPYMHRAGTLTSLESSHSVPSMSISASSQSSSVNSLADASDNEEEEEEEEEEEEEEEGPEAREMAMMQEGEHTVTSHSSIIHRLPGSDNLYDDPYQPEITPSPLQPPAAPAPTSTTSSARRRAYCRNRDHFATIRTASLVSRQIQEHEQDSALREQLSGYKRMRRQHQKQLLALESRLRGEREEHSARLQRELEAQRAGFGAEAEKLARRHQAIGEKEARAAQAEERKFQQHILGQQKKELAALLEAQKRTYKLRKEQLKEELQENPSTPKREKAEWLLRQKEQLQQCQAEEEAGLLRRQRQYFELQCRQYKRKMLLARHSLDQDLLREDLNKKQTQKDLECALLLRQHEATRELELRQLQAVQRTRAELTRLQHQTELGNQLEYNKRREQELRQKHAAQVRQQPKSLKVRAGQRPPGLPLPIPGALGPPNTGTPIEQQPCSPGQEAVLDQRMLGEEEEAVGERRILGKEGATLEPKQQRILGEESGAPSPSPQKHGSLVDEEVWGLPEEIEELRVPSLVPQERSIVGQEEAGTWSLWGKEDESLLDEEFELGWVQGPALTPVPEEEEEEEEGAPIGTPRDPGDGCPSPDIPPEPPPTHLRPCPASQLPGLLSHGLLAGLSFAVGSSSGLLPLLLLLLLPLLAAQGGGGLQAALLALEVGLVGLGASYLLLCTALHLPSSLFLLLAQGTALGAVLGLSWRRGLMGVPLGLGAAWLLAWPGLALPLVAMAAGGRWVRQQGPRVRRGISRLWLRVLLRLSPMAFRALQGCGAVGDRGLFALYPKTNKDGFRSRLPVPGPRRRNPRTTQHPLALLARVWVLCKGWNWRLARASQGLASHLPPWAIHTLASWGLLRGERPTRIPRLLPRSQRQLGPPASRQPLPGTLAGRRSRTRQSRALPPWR
Conditions: at 1 µM.

The target in assay [7] is T3, Serine/threonine-protein kinase TAO2 (Homo sapiens). Conditions: at 10 µM.
Assay [8] concerns the target T4, Serine/threonine-protein kinase TAO3 (Homo sapiens) (UniProt Q9H2K8).
T4 sequence (whole entry): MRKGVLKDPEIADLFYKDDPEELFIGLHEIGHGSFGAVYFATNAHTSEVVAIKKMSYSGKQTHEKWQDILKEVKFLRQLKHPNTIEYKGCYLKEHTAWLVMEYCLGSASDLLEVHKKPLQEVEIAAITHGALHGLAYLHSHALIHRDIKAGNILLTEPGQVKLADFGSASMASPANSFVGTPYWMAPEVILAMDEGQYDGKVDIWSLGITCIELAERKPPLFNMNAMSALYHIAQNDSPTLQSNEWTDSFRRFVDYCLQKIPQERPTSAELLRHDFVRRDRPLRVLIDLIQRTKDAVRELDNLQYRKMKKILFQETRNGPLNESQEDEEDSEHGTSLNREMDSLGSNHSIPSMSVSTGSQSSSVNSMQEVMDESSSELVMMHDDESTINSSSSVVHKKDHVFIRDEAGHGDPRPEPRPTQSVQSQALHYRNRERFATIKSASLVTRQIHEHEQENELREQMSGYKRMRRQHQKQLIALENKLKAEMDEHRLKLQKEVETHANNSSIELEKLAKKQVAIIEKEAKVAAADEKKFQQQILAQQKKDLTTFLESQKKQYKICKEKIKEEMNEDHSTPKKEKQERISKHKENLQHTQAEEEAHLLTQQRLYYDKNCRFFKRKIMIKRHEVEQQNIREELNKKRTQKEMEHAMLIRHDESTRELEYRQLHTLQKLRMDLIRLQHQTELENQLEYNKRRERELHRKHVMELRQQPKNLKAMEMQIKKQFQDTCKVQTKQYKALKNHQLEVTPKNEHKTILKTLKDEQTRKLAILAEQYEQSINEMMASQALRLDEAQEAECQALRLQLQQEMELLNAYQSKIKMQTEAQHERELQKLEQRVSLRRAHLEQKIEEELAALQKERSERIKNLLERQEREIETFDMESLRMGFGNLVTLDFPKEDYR
Conditions: at 1 µM.

Assay [9] concerns the target T4, Serine/threonine-protein kinase TAO3 (Homo sapiens). Conditions: at 10 µM.
The target of assay [10] is T5, Serine/threonine-protein kinase TBK1 (Homo sapiens) (UniProt Q9UHD2).
T5 sequence (whole entry): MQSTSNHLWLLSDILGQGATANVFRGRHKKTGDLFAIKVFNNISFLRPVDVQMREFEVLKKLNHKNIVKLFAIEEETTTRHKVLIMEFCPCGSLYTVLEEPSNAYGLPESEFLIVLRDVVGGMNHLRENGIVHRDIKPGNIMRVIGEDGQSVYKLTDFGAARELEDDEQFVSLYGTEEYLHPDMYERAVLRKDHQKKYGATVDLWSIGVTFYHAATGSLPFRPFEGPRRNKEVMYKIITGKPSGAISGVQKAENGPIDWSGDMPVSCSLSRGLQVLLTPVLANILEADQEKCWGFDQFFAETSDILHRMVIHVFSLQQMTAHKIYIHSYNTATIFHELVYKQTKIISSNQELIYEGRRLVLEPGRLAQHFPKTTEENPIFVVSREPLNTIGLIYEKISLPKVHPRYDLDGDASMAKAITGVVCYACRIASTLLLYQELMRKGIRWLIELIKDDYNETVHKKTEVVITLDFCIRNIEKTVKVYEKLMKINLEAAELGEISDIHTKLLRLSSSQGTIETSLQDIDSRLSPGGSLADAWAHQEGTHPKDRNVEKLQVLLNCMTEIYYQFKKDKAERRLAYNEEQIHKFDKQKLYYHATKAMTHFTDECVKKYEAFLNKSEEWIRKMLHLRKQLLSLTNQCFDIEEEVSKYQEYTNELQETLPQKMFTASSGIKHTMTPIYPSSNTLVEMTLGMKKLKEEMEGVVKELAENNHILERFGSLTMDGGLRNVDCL
Conditions: at 1 µM.

The structures appear in SMILES notation.

With `COc1ccc(CNc2nc(N(CCO)CCO)nc3c2ncn3C(C)C)cc1`, the residual activity came out at 114% in assay [1]; 92% in assay [2]; 82% in assay [3]; 96% in [4]; 81% in assay [5]; 96% in assay [6]. Besides, the residual activity in [7] was 95%; in assay [8], 92%; in assay [9] it was 71%; in [10] it was 69%.
